Most compounds without a hit are left out; they make up all but 2.4% or so of the library.
D2 ag-1 – agonists of human D2 dopamine receptor. P14416. HEK293 T-REx D2 cells, calcium flux agonist mode. activation, % at 2 µM. hit rate 0.53% among 340,000;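 active = activation over 3 SD above normal in the single-dose calcium agonist read, cut at about 30% in these data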; note: 0% is about no effect
Target sequence (P14416 whole entry, looked up): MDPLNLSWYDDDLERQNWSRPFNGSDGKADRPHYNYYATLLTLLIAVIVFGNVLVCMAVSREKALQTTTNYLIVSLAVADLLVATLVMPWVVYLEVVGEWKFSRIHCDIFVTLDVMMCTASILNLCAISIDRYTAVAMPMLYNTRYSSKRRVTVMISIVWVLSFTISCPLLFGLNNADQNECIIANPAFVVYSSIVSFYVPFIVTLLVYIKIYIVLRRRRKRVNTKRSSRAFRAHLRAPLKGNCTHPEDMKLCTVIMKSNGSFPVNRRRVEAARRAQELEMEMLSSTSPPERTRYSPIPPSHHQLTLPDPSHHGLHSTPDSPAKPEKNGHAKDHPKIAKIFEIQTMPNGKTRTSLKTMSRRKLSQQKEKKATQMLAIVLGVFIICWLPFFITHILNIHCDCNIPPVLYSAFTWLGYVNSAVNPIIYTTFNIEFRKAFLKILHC
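Tetracycline-induced HEK293 T-REx cells with force-coupled D2 receptor, plated overnight at 30 C, loaded with no-wash calcium dye. After a 10 s baseline, compound was pin-added and calcium flux read kinetically for 180 s; calcium rises flagged agonists.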
D2 antagonist – D2 dopamine receptor (human) antagonism | P14416 | inhibition, % at 10 µM | hit rate 2% among 340,000 | HEK293 TREx D2 cells, calcium flux, dopamine EC80; in the data active = inhibition above about 30%; inactive = below that, where a call was filed; note: 0% is about no effect
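Calcium mobilization kinetics were recorded at 1 s intervals in tetracycline-induced HEK293 T-REx D2 cells, first for 180 s after compound addition and then 180 s after EC80 dopamine.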
D2 PAM-1 – positive allosteric modulators of human D2 dopamine receptor | P14416 | HEK293 T-REx D2, calcium flux, EC20 dopamine potentiation | potentiation, % at 10 µM | hit rate 0.34% among 340,000;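 active = potentiation over 3 SD above the plate norm, cut at about 30% in these data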; note: 0% is about no effect
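Tetracycline-induced HEK293 T-REx cells force-coupled to calcium signalling expressed D2; compounds were pin-added after a 10 s baseline, read kinetically 180 s, then an EC20 dopamine challenge followed with a further 180 s calcium read.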
D2 ag-2 – agonists of human D2 dopamine receptor (beta-arrestin); P14416; DiscoveRx PathHunter D2 beta-arrestin, luminescence, 90 min; 100% = 57 uM dopamine signal; activation, % (concentration not given with the values); hit rate 0.084% among 360,000; in the data active = activation above about 40%; inconclusive = between about 15% and that limit
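DiscoveRx PathHunter D2 beta-arrestin cells (2,100/well) attached overnight, then compound-stimulated 90 min at 37 C in HBSS/10 mM HEPES/0.1% Tween-20 buffer; beta-galactosidase complementation read by luminescence after 1 h at ambient temperature. Dopamine 57 uM final (EC100) as control.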
D2 PAM-2 – human D2 receptor positive allosteric modulation; P14416; DiscoveRx D2 beta-arrestin cells, luminescence, 90 min; 100% = 57 uM dopamine signal; potentiation, % (concentration not given with the values); hit rate 0.23% among 360,000; AID 624464; in the data active = potentiation above about 50%; inconclusive = mostly about 30% to 49%
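PathHunter D2 cells, attached overnight at 37 deg C, received compound in DMSO plus dopamine at EC20 (50 nM final) for 90 min at 37 deg C. Beta-arrestin recruitment was read as luminescence after 1 h with detection reagent at ambient temperature.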
Starred values were filed as active, the others as inactive; ? = inconclusive; . = not tested or not shown.

SMILES | D2 ag-1 | D2 antagonist | D2 PAM-1 | D2 ag-2 | D2 PAM-2
CCOC(=O)C1C(=O)NC(c2ccccc2)=NC1c1cccc(Br)c1 (configuration not stated) | 0.0 | 55.2* | 8.5 | -1.0 | -2.0
Cc1nc2cc(NC(=O)c3cccc(S(C)(=O)=O)c3)ccc2o1 | 0.4 | 33.4* | -16.9 | -0.6 | -5.9
COc1ccccc1OCc1ccc(C(=O)N/N=C/c2ccco2)cc1 | 0.0 | 43.6* | -17.9 | -2.1 | -25.2
Clc1cccc(CN2CCN(c3nc4nonc4nc3NC3CC3)CC2)c1 | 0.4 | 37.7* | 8.3 | -2.2 | -3.1
CCc1ccc(OC(=O)c2cccnc2)cc1 | -1.8 | 32.1* | 2.1 | -6.1 | -5.8
O=C(Nc1cccc(Cl)c1)c1nc[nH]c1C(=O)N1CCc2ccccc2C1 | -0.8 | 56.4* | -26.3 | -1.3 | -28.1
O=C1CN(C(=O)COC(=O)c2ccc([N+](=O)[O-])s2)c2ccccc2N1 | . | . | . | ? | 68.8*
Fc1ccc(-c2csc(=S)[nH]2)cc1 | -0.3 | 31.0* | -2.4 | -1.9 | -3.7
Cc1cc(NC(=O)Nc2ccc(F)cc2F)n(C)n1 | 6.3 | 13.3 | -4.5 | -3.9 | -9.7
CCCN1Cc2cccc(C(=O)Nc3ccc(OC)cc3OC)c2C1=O | -0.2 | . | -9.7 | . | .
O=C(NCc1ccc(Cl)cc1)C1CCCN(C(=O)c2ccc(Cl)cc2)C1 (configuration not stated) | -0.4 | 38.4* | 2.9 | -0.9 | -1.0
N#CCOC(=O)C1CCN(S(=O)(=O)c2ccc3c(c2)OCCO3)CC1 | 0.5 | 5.4 | 33.5* | -1.5 | 1.4
Cc1ccc(C)c(NC(=O)c2nnn(Cc3ccc(F)cc3Cl)c2N)c1 | 6.7 | . | 4.8 | . | .
O=C1C2CCCCN2C(=O)N1CCN1CCN(c2ccc(F)cc2)CC1 (configuration not stated) | . | . | . | -3.3 | -5.3
CC1CCN(C(=O)COC(=O)c2cccc(S(=O)(=O)N3CCOCC3)c2)CC1 | . | . | . | -0.8 | -6.1
Cc1ccc(NC(=O)C(Cc2c[nH]c3ccccc23)NC(=O)OCC(C)C)cc1 (configuration not stated) | . | . | -16.7 | . | .
CCc1cccc(NC(=O)C(NS(=O)(=O)c2ccc3nc(C)sc3c2)C(C)C)c1 (configuration not stated) | -0.4 | . | -2.1 | . | .
CC(C)(C)c1nn(-c2ccccc2)c2[nH]c(=O)c(C=O)cc12 | -1.5 | 38.8* | 0.6 | -11.5 | -22.0
Cc1ccc2nc(SCC(=O)Nc3ccc(C)c(Cl)c3)nc(=O)n2c1 | -1.0 | 34.7* | 10.7 | -0.2 | -8.1
Cc1ccc2oc(C(F)(F)C(F)F)cc(=O)c2c1 | -0.4 | 1.4 | 6.7 | -2.9 | -4.8
CC(C)(C)S(=O)N1Cc2cc(C(=O)NCC(F)(F)F)nc(-c3cccc(-c4cccc(F)c4)c3)c2[C@H]1CCO (some centres not stated) | . | . | . | 6.5 | 4.9
c1ccc(COc2cccc(CN3CCN(c4ccccn4)CC3)c2)cc1 | 0.0 | -20.4 | -8.3 | 47.9* | ?
COc1ccc(COCC(O)CN(Cc2ccccc2)C(C)C)cc1OC (configuration not stated) | 0.6 | 31.1* | -3.5 | -0.4 | -6.1
O=C(CC12CC3CC(CC(C3)C1)C2)NCC(c1ccc(F)cc1)N1CCOCC1 (configuration not stated) | 2.6 | 40.1* | 3.1 | 0.6 | -4.4
C[C@H](NC(=O)c1nc[nH]c1C(=O)NC(c1ccccc1)c1ccccc1)C(=O)OC(C)(C)C | . | . | . | -0.5 | -10.7
SMILES | D2 ag-1 | D2 antagonist | D2 PAM-1 | D2 ag-2 | D2 PAM-2
Cc1ccc(Cl)cc1NC(=O)COC(=O)c1ccc(N2CCCC2)c([N+](=O)[O-])c1 | 0.2 | 57.2* | -8.8 | . | .
CC1CCC(NC(=O)CCS(=O)(=O)c2ccc3c(c2)NC(=O)C(C)S3)CC1 (configuration not stated) | 0.8 | -2.8 | -7.3 | 0.4 | -3.2
c1ccc(CN2CCN(Cc3cn4cccnc4n3)CC2)cc1 | 0.5 | 8.5 | -9.9 | 2.6 | -10.2
COCCN(C(=O)COC(=O)CSc1ccc2ccccc2c1)c1c(N)n(Cc2ccccc2)c(=O)[nH]c1=O | -0.1 | -18.5 | -3.5 | 0.7 | -3.9
C=CCNc1nc(NCCN2CCOCC2)nc(N2CCOCC2)n1 | 0.0 | -0.2 | 13.5 | -0.4 | -15.7
C/C(=N\OC(=O)Nc1ccc(Cl)cc1)c1ccc(F)c(F)c1 | -1.1 | 41.1* | -26.2 | 10.9 | -16.7
O=C(Cc1ccccc1)N/N=C/c1ccccc1Cl | -0.6 | 31.2* | 1.4 | -3.6 | -12.4
CCc1ccc(C2c3c(-c4ccccc4O)n[nH]c3C(=O)N2Cc2ccncc2)cc1 (configuration not stated) | 8.7 | . | 2.9 | . | .
CCCN(CC(=O)Nc1ccc(Cl)cc1Cl)C(=O)CC(NC(C)=O)c1ccccc1 (configuration not stated) | 0.4 | -9.8 | 0.3 | -4.0 | -47.8
CCOC(=O)N1CCC(NC(=O)C(Cc2ccccc2)NC(=O)c2ccco2)CC1 (configuration not stated) | 1.2 | -6.4 | . | -0.7 | -19.6
O=S(=O)(Nc1c(O)ccc2ccccc12)c1ccccc1 | . | . | . | 41.9* | 13.6
Cc1cc(OC(=O)c2ccco2)c(Sc2ccccc2[N+](=O)[O-])c(=O)o1 | 0.9 | 33.8* | 2.9 | -4.7 | -9.5
CCCCOC(=O)c1ccc(NC(C)=O)cc1 | -0.9 | 9.6 | 0.8 | 0.2 | -7.2
CC1CCC2(CC1)NC(=O)N(NC(=O)c1cccc(N(C)C)c1)C2=O (configuration not stated) | 0.0 | 33.5* | -9.3 | 1.9 | -0.5
CC(C)CNc1ncnc2c1ncn2[C@H]1CN(Cc2ccc(C(=O)O)cc2)C[C@@H](CO)O1 | . | . | . | -1.1 | -2.9
COc1cccc(-c2nnc3sc(CN4CCCCC4)cn23)c1 | . | . | 5.5 | . | .
CCC1CCCCN1CCCNC(=O)CS(=O)Cc1nc(-c2ccc(OC)c(OC)c2)oc1C (configuration not stated) | 2.0 | 35.6* | 2.2 | -3.9 | -8.2
Cn1c(=O)n(C)c2cc(N3CCCCC3)c(NC(=O)c3c(F)cccc3F)cc21 | -1.1 | . | 1.8 | . | .
Cc1ccc(-n2nnnc2SCc2ccc(C(=O)O)cc2)cc1C | 1.0 | 30.3* | -7.9 | -0.5 | 10.1
C/C(CCc1ccc2c(c1)OCO2)=N\N=C1\NC(=O)CC(C(=O)Nc2ccccc2F)S1 (configuration not stated) | -0.3 | 40.4* | 14.6 | -1.2 | -5.2

High-throughput results: PubChem BioAssay, National Center for Advancing Translational Sciences (NCATS)
